Here are results for 32 molecules from PubChem BioAssay (NCATS).

Experiment [1] can be described thus: Validation screen for inhibitors of Lassa infection (AID 463096). Further: potency means the concentration at half of the fitted maximal effect.
The nature of experiment [2]: Inducers of the Endoplasmic Reticulum Stress Response (ERSR) in human glioma: Validation (AID 504836; active means well fitted curve in the direction sought with a large enough effect). The method, boiled down:
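Stably transfected U87-MG human glioma cells carrying a GRP78-based luminescent sensor were seeded at 1000 cells/well, pin-dosed with compounds and incubated 16 h. Luciferase reagent was then added, and end-point luminescence was read after 10 min at room temperature.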

Experiment [3] is described as follows: qHTS for Inhibitors of the Functional Ribonucleoprotein Complex (vRNP) of Lassa (LASV) Arenavirus: LASV Primary Screen - GLuc reporter signal (AID 1347082; calls by dose curve; tested in HEK293 reporter line; further: series mostly up to about 57 µM; nearly all actives have a fitted effect of over 60% in size).
Experiment [4] can be described thus: qHTS for Inhibitors of the Functional Ribonucleoprotein Complex (vRNP) of Lassa (LASV) Arenavirus: Viability assay - alamar blue signal for LASV Primary Screen (AID 1347083; calls by dose curve; tested in HEK293 reporter line; further: series mostly up to about 57 µM; nearly all actives have a fitted effect of over 80% in size). For orientation: In qHTS, concentration-response curves come from the screen itself.
Experiment [5] is described as follows: qHTS for Inhibitors of the Functional Ribonucleoprotein Complex (vRNP) of Lymphocytic Choriomeningitis Arenaviruses (LCMV): Viability assay - alamar blue signal for LCMV Primary Screen (AID 1347085; calls by dose curve; tested in HEK293 reporter line; further: series mostly up to about 57 µM; nearly all actives have a fitted effect of over 80% in size).
Experiment [6] has as its target Nucleoprotein (Lymphocytic choriomeningitis virus (strain Armstrong)) (UniProt P09992). Briefly: qHTS for Inhibitors of the Functional Ribonucleoprotein Complex (vRNP) of Lymphocytic Choriomeningitis Arenaviruses (LCMV): LCMV Primary Screen - GLuc reporter signal (AID 1347086). Further: series mostly up to about 57 µM; nearly all actives have a fitted effect of over 70% in size.

The structures appear in SMILES notation. Records with an inconclusive call do not appear. Calls of active or inactive are those of the source. Unless noted, the call rests on the fitted dose curve.

Sequence of Nucleoprotein (Lymphocytic choriomeningitis virus (strain Armstrong)) (P09992 whole entry, looked up): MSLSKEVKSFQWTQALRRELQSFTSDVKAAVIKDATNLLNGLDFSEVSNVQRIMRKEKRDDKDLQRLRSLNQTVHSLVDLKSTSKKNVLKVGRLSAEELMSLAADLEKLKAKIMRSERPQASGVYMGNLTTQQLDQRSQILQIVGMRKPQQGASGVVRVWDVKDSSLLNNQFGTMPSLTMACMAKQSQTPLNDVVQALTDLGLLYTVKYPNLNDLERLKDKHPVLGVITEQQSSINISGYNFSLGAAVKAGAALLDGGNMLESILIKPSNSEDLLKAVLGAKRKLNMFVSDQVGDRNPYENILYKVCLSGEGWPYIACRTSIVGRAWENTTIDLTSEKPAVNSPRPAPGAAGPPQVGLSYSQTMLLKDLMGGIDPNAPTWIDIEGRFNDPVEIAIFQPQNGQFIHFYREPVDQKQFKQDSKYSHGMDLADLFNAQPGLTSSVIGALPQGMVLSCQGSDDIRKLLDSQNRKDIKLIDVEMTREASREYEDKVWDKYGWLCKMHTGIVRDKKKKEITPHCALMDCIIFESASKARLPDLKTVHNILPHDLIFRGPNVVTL

Take `OC[C@H]1NC[C@@H](O)[C@@H]1O`: the Potency entry in experiment [1], in experiment [3], in experiment [4], in experiment [5] and in experiment [6] was “inactive” throughout. Further, in experiment [2], the result was inactive.

As to `COC(=O)[C@H]1[C@H]2C[C@H]3c4[nH]c5ccccc5c4CCN3C[C@H]2CC[C@@H]1O`, the Potency entry in experiment [1], in experiment [3], in experiment [4], in experiment [5] and in experiment [6] was “inactive” in each case. Also, in experiment [2], the molecule was called inactive.

On to `CCCCOc1cc(CC2CNC(=O)N2)ccc1OC` (configuration not stated), for which the Potency entry in experiment [1], in experiment [3], in experiment [4], in experiment [5] and in experiment [6] was “inactive” each time. The outcome in experiment [2] was inactive.

For `N[C@@H](Cc1ccc(F)cc1)C(=O)O`, the Potency result in experiment [1], in experiment [3], in experiment [4], in experiment [5] and in experiment [6] was “inactive” each time. Further, the result in experiment [2] was inactive.

As for `C=CC1(C)CC(=O)C2(O)C(C)(O1)C(OC(C)=O)C(O)C1C(C)(C)CCC(O)C12C` (configuration not stated), the Potency entry in experiment [1], in experiment [3], in experiment [4], in experiment [5] and in experiment [6] was “inactive” each time. The molecule was called inactive in experiment [2].

Consider `c1ccc(C2CN3CCSC3=N2)cc1` (configuration not stated), for which the Potency entry in experiment [1], in experiment [3], in experiment [4], in experiment [5] and in experiment [6] was “inactive” in each case. Moreover, the outcome in experiment [2] was inactive.

With `O=C(/C=C/c1ccc(O)cc1)c1ccc(O)cc1O`, the Potency result in experiment [1], in experiment [3], in experiment [4], in experiment [5] and in experiment [6] was “inactive” each time. The call in experiment [2] was inactive.

Regarding `COc1cc(C(O)C(=O)O)ccc1O` (configuration not stated), the Potency result in experiment [1], in experiment [3], in experiment [4], in experiment [5] and in experiment [6] was “inactive” in each case. The outcome in experiment [2] was inactive.

As to `NC(Cc1cccc(-c2ccccc2CP(=O)(O)O)c1)C(=O)O` (configuration not stated), the Potency result in experiment [1], in experiment [3], in experiment [4], in experiment [5] and in experiment [6] was “inactive” each time. For the same molecule, the outcome in experiment [2] was inactive.

On to `CN(C)CCC(c1ccc(Cl)cc1)c1ccccn1` (configuration not stated), for which the Potency entry in experiment [1], in experiment [3], in experiment [4], in experiment [5] and in experiment [6] was “inactive” throughout. Besides, the call in experiment [2] was inactive.

Regarding `Cc1cccc(C)c1OCC(N)C(C)C` (configuration not stated), the Potency result in experiment [1], in experiment [3], in experiment [4], in experiment [5] and in experiment [6] was “inactive” in each case. The result in experiment [2] was inactive.

Turning to `S=C(S)OC1CC2CC1C1CCCC21` (configuration not stated), the Potency entry in experiment [1], in experiment [3], in experiment [4], in experiment [5] and in experiment [6] was “inactive” throughout. Moreover, the outcome in experiment [2] was inactive.

As for `N[C@H]1CONC1=O`, the Potency result in experiment [1], in experiment [3], in experiment [4], in experiment [5] and in experiment [6] was “inactive” each time. In experiment [2], the call was inactive.

Turning to `NCCC1CCCC(CCN)N1` (configuration not stated), the Potency entry in experiment [1], in experiment [3], in experiment [4], in experiment [5] and in experiment [6] was “inactive” each time. Also, the call in experiment [2] was inactive.

In the case of `Oc1cc(O)c2c(c1)O[C@H](c1ccc(O)c(O)c1)[C@@H](O)C2`, the Potency entry in experiment [1], in experiment [3], in experiment [4], in experiment [5] and in experiment [6] was “inactive” throughout. In addition, the result in experiment [2] was inactive.

As for `CCCCCCCCCCCCCCCC(=O)NCC(COP(=O)([O-])OCC[N+](C)(C)C)OCC` (configuration not stated), the Potency in experiment [1] is 11.2 µM (active). In addition, the call in experiment [2] was inactive. The Potency entry in experiment [3], in experiment [4], in experiment [5] and in experiment [6] was “inactive” in each case.

For the molecule `CC1CN(S(=O)(=O)c2cccc3cnccc23)CCN1` (configuration not stated), the Potency entry in experiment [1], in experiment [3], in experiment [4], in experiment [5] and in experiment [6] was “inactive” in each case. Further, in experiment [2], the call was inactive.

Regarding `CCCCCCCCCCCCCCCCCCNC(=O)OCC(COP(=O)([O-])OCC[n+]1ccsc1)OC` (configuration not stated), the Potency result in experiment [1], in experiment [3], in experiment [4], in experiment [5] and in experiment [6] was “inactive” each time. Moreover, the molecule was called inactive in experiment [2].

Regarding `COc1cccc(OC)c1OCCNCC1CSc2ccccc2O1` (configuration not stated), the Potency entry in experiment [1], in experiment [3], in experiment [4], in experiment [5] and in experiment [6] was “inactive” in each case. Also, the outcome in experiment [2] was inactive.

Regarding `NC1CONC1=O` (configuration not stated), the Potency result in experiment [1], in experiment [3], in experiment [4], in experiment [5] and in experiment [6] was “inactive” throughout. Besides, in experiment [2], the molecule was classed as inactive.

For `CNc1ncnc2c1ncn2[C@H]1C[C@H](OP(=O)(O)O)[C@@H](COP(=O)(O)O)O1`, the Potency result in experiment [1], in experiment [3], in experiment [4], in experiment [5] and in experiment [6] was “inactive” each time. In addition, the call in experiment [2] was inactive.

Turning to `CC1(C)CCC(NC(=O)[C@@H](N)CCC(=O)O)CC1`, the Potency entry in experiment [1], in experiment [3], in experiment [4], in experiment [5] and in experiment [6] was “inactive” each time. Further, the molecule was called inactive in experiment [2].

On to `O=C(O)CC1CCCc2ccccc2C1O` (configuration not stated), for which the Potency result in experiment [1], in experiment [3], in experiment [4], in experiment [5] and in experiment [6] was “inactive” each time. Besides, the outcome in experiment [2] was inactive.

As for `CCCCCCCCCC(=O)NC(CN1CCOCC1)[C@H](O)c1ccccc1` (some centres not stated), the Potency result in experiment [1], in experiment [3], in experiment [4], in experiment [5] and in experiment [6] was “inactive” each time. Further, the molecule was called inactive in experiment [2].

For the molecule `CC(/C=C/c1cccc(Oc2ccc(F)cc2)c1)N(O)C(N)=O` (configuration not stated), the Potency entry in experiment [1], in experiment [3], in experiment [4], in experiment [5] and in experiment [6] was “inactive” each time. For the same molecule, in experiment [2], the outcome was inactive.

As for `NC1(C(=O)O)CCc2cc(C(=O)O)ccc21` (configuration not stated), the Potency entry in experiment [1], in experiment [3], in experiment [4], in experiment [5] and in experiment [6] was “inactive” each time. For the same molecule, the result in experiment [2] was inactive.

For `CC(C)(C)c1onc(OCP(=O)(O)O)c1CC(N)C(=O)O` (configuration not stated), the Potency result in experiment [1], in experiment [3], in experiment [4], in experiment [5] and in experiment [6] was “inactive” in each case. For the same molecule, the outcome in experiment [2] was inactive.

With `COC1(C2=NCCN2)COc2ccccc2O1` (configuration not stated), the Potency result in experiment [1], in experiment [3], in experiment [4], in experiment [5] and in experiment [6] was “inactive” each time. Besides, the molecule was classed as inactive in experiment [2].

As to `CC1=C(C(=O)O)N2C(=O)[C@@H](NC(=O)C(N)C3=CCC=CC3)[C@H]2SC1` (some centres not stated), the Potency result in experiment [1], in experiment [3], in experiment [4], in experiment [5] and in experiment [6] was “inactive” each time. In addition, the call in experiment [2] was inactive.

On to `O=C(O)CCCC[C@@H]1CCSS1`, for which the Potency result in experiment [1], in experiment [3], in experiment [4], in experiment [5] and in experiment [6] was “inactive” throughout. The call in experiment [2] was inactive.

For `O=C(O)CCC(=O)N1CCCC1C(=O)O` (configuration not stated), the Potency result in experiment [1], in experiment [3], in experiment [4], in experiment [5] and in experiment [6] was “inactive” throughout. Also, in experiment [2], the outcome was inactive.

With `Oc1ccc(C2CNCc3sccc32)cc1O` (configuration not stated), the Potency entry in experiment [1], in experiment [3], in experiment [4], in experiment [5] and in experiment [6] was “inactive” in each case. Further, the molecule was classed as inactive in experiment [2].
